Compound activity as filed in PubChem.
ABHD5 PLIN5 PPI = ABHD5-PLIN5 interaction inhibitors, primary screen, cell lysate, split luciferase complementation, luminescence | Split G. princeps luciferase complementation, 4 h | inhibition, % at 4 µM | actives 0.78% (n = 360,000) | AID 602281, 2012;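 active = inhibition above the mean inhibition across every tested compound plus 3 SD, cut at about 22% in these data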;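 note: 0% = DMSO only wells and the 100% control is not disclosed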
LANA-H2B inh = blockers of LANA interaction with H2A/H2B – biochemical, FP readout, HTS, primary screen; Protein LANA1 (Human herpesvirus 8 type P (isolate GK18)), Q9QR71; cell-free LANA-H2A/H2B peptide, fluorescence polarization; inhibition, % (test concentration not listed); actives 0.6% (n = 320,000); in the data active = inhibition mostly above about 10%, no sharp cut-off; inactive = mostly below about 6.7%
ALR inh = inhibitors of human ALR sulfhydryl oxidase, primary screen, biochemical, H2O2 detection, HRP-luminol luminescence, single point; FAD-linked sulfhydryl oxidase ALR (Homo sapiens), P55789; purified ALR, DTT oxidation; inhibition, % (concentration not given with the values); actives 3.8% (n = 290,000); AID 485317, 2010;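 active = mean replicate inhibition above about 79%, with every replicate also reaching it, limit read from the data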
Target sequence (P55789 whole entry, looked up): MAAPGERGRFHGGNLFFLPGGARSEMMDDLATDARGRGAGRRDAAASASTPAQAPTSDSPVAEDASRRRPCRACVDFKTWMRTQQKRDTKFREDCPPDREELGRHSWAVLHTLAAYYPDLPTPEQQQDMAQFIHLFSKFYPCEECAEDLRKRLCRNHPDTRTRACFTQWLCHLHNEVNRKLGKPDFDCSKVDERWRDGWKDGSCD
PRMT1 inh = PRMT1 methyltransferase inhibitors, primary screen, biochemical, fluorescence polarization. actives 1.3% (n = 370,000). inhibition, % at 2.79 µM. Protein arginine N-methyltransferase 1 (Homo sapiens), Q99873. recombinant PRMT1, activity-based probe fluorescence polarization;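 active = inhibition above about 21% made by adding two undisclosed values, limit read from the data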
Target sequence (Q99873 whole entry, looked up): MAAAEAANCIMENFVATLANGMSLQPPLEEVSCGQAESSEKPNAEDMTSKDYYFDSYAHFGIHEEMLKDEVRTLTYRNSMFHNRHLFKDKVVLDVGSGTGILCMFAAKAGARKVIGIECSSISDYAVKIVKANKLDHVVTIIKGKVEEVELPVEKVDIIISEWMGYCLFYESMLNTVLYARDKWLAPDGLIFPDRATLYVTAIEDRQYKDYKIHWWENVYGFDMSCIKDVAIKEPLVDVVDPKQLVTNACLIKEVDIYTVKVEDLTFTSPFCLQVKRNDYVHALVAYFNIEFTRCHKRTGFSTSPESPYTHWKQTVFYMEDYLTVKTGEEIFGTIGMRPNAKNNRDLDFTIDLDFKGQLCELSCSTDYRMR
Rtt109 HAT inh = inhibitors of C. albicans Rtt109/Vps75 HAT, primary screen, biochemical, ThioGlo CoA-SH fluorescence, plate reader; actives 0.16% (n = 330,000); purified Rtt109/Vps75, 4 h; Histone acetyltransferase RTT109 (Candida albicans (strain SC5314 / ATCC MYA-2876)), …; inhibition, % at 34.9 µM;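 active = inhibition of at least 50% in every replicate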
rCAG binder = binders of r(CAG) RNA repeats, primary screen, biochemical, fluorescence; actives 1.3% (n = 370,000); inhibition, % at 3 µM; AID 651821, 2012; r(CAG) RNA repeat, TO-PRO-1 dye displacement fluorescence;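 active = inhibition above the plate cutoff, the mean of all test compounds on that plate plus 3 SD, cut at about 35% in these data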;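 note: 0% = DMSO alone and 100% = 100 µM mitoxantrone as full dye displacement; higher means more dye released from RNA so lower well fluorescence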
rCAG bind conf = small molecules binding CAG repeat RNA – biochemical, fluorescence, confirmation; AID 652065, 2013; inhibition, % at 3 µM; shares compounds with rCAG binder; actives 70% (n = 4,300); r(CAG) RNA repeat, TO-PRO-1 dye displacement fluorescence;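 active = inhibition above a per-plate cutoff, the mean inhibition of sample wells plus 3 SD, cut at about 35% in these data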;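 note: loss of TO-PRO-1 fluorescence as compound displaces dye from 1x1 AA loop RNA; 0% = DMSO only wells and 100% = 100 µM mitoxantrone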
DNA CAG counter = displacement of TO-PRO-1 from CAG DNA duplex, counter-screen for rCAG RNA repeat binder project, biochemical, fluorescence, TO-PRO-1 dye, d(CAG) DNA oligo; shares compounds with rCAG binder; d(CAG) DNA oligo TO-PRO-1 dye displacement; inhibition, % at 3 µM; actives 94% (n = 4,300);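 active = inhibition above its plate's cutoff, the mean test-well inhibition plus 3 SD, cut at about 4.8% in these data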;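 note: 0% = DNA dye mix with DMSO and 100% = 100 µM mitoxantrone; hits displace the dye from DNA and so lower well fluorescence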
dCAG dye DR = inhibitors of DNA CAG/GTC TO-PRO-1 complex, dose response, counter-screen for rCAG RNA repeat binder project, biochemical, fluorescence, TO-PRO-1 dye; actives 20% (n = 250); IC50, µM; DNA CAG/GTC duplex TO-PRO-1 dye displacement fluorescence; shares compounds with rCAG binder; in the data active = IC50 below about 10 µM
Starred values were filed as active, the others as inactive; ? = inconclusive; . = no result given. In the library only some 5.9% were active in any assay of this set; here they are far more common.

SMILES	ABHD5 PLIN5 PPI	LANA-H2B inh	ALR inh	PRMT1 inh	Rtt109 HAT inh	rCAG binder	rCAG bind conf	DNA CAG counter	others
CN1CCN(c2ccc(-c3cccc4nccn34)cn2)CC1	-5.8	.	.	-2.5	.	-0.6	.	.
COC(=O)CSc1nnc(-c2cccs2)o1	.	.	.	1.0	.	-0.8	.	.
COc1ccc(CC(=O)NCC2CCN(C(=O)C(=O)c3cc4ccccc4o3)CC2)cc1	.	.	.	3.5	.	2.6	.	.
Cc1c(CCC(=O)O)c(=O)oc2cc3occ(-c4ccc(F)cc4)c3cc12	-0.4	3.9	97.5*	2.9	7.7	47.5*	44.2*	12.3*
Cc1ccc(S(=O)(=O)N2[C@@H](c3ccccc3)C(C(=O)O)=CC[C@H]2c2ccc3c(c2)OCO3)cc1	-1.7	-2.9	0.8	-1.5	12.0	54.3*	43.0*	10.9*
O=C1NC[C@@H](CCCCN2C[C@H](Cc3ccc(O)cc3)N(CC3CCCCC3)C(=O)C2=O)N(CCC2CCCCC2)C1=O	-3.3	.	.	-0.9	.	3.9	.	.
C#CCNC(=O)C[C@@H]1C(=O)N(CCc2ccc(Cl)cc2)/C2=C/CCCCC[C@@]21C(=O)OCC	.	.	.	-1.2	.	1.6	.	.
CC1Cc2cc(/C=C3/SC(=S)NC3=O)ccc2O1 (stereo not drawn)	-3.6	-1.3	?	0.0	4.3	37.2*	23.5	5.9*
CCc1nc2ccc(C(=O)NCCCn3ccnc3)cn2c1N(CC)CCOC	-8.3	.	.	-2.3	.	-0.8	.	.
Cc1ccc(NC(=O)c2ccc(-c3cc(Cl)ccc3Cl)o2)c(C)c1	0.2	.	.	-2.0	.	5.9	.	.
COCCNc1nc(-c2ccccc2CO)c2sc(-c3ccccc3)cc2n1	0.4	.	.	.	.	.	.	.
Clc1ccc(CN2CCN(N=Cc3cccc(OCc4ccccc4)c3)CC2)cc1	.	.	.	-9.8	.	0.4	.	.
Cc1noc(NS(=O)(=O)c2ccc(NC(=O)CSc3nc4c(cc3C#N)CCCC4)cc2)c1C	4.9	0.4	95.2*	7.1	-6.8	40.6*	33.2	11.2*
O=C1CN(C(=O)COC(=O)c2cc(Cl)ccc2[N+](=O)[O-])c2ccccc2N1	0.7	.	.	2.3	.	1.6	.	.
Cc1cc(C(C#N)c2ccc(Cl)cc2)c(Cl)cc1NC(=O)c1cc(I)cc(I)c1O (stereo not drawn)	-3.6	-5.9	-4.2	3.9	16.8	72.8*	92.5*	78.5*
CC(C)(C)c1ccc(-c2cn(C[C@H](Cc3ccccc3)n3c(=O)c4ccccc4n3Cc3ccccc3)nn2)cc1	.	.	.	-1.9	.	8.4	.	.
CC(C)N1C(=O)S/C(=C/c2ccccc2OCc2ccc(C(=O)O)cc2)C1=O	7.5	5.5	33.3	4.3	16.8	54.9*	55.5*	17.1*
O=C1C(Cl)=C(NS(=O)(=O)c2ccc([N+](=O)[O-])cc2)C(=O)c2ccccc21	21.3	-0.2	0.3	10.8	?	38.2*	23.6	5.3*
CCOc1ccc(S(=O)(=O)Nc2ccc(C(=O)NCCCN3CCOCC3)cc2)cc1	3.4	2.1	-8.0	3.6	.	-0.3	.	.
Cc1cccc(NC(=O)CN2C(=O)S/C(=C\c3cccn3-c3cccc(C(=O)O)c3)C2=O)c1	4.3	-1.1	-7.0	5.8	-4.7	83.7*	80.7*	48.7*
Cc1ccc([C@@H]2CC=C(C(=O)O)[C@H](c3cccc(F)c3)N2S(=O)(=O)c2ccccc2C)cc1	2.1	4.8	.	-0.7	13.2	75.8*	67.0*	28.3*
O=[N+]([O-])c1c(NCCCO)cc(SCc2ccco2)c2nonc12	2.5	-0.7	3.1	64.0*	-2.2	47.3*	6.0	2.1
O=C(O)CN1C(=O)/C(=C\c2cc(Br)ccc2OCc2ccccc2Cl)SC1=S	-7.4	0.5	8.1	13.0	25.0	77.8*	93.2*	74.8*
COc1ccc(Cc2nnc(NC(=O)Nc3cccc(OC)c3)s2)cc1	0.9	1.3	-16.8	-2.4	6.2	42.2*	40.1*	17.2*
O=C(O)c1ccc(N2C(=O)CC(SC(=NCc3ccc4c(c3)OCO4)Nc3ccccc3)C2=O)cc1 (stereo not drawn)	-7.1	7.6	-2.6	-2.6	16.3	68.8*	62.5*	22.9*
SMILES	ABHD5 PLIN5 PPI	LANA-H2B inh	ALR inh	PRMT1 inh	Rtt109 HAT inh	rCAG binder	rCAG bind conf	DNA CAG counter	others
COc1ccccc1OCC(=O)Nc1ccc(NC(=O)COc2ccccc2OC)cc1	8.4	-6.1	-6.0	1.0	-2.8	2.7	.	.
CC(=O)Nc1ccc(NC(=O)C(C)OC(=O)c2ccc(S(=O)(=O)N3CCCCC3)cc2)cc1 (stereo not drawn)	4.2	0.1	13.6	3.2	6.0	1.0	.	.
CCOC(=O)N1CCN(C(=O)c2ccc3c(c2)N(CC)CCS3)CC1	-3.3	2.7	46.8	8.7	-3.8	1.1	.	.
COc1ccc(OC)c(NC(=O)CSc2ncnc3sc(C)cc23)c1	-2.1	.	.	23.2*	7.9	71.6*	63.8*	34.5*
CCOC(=O)c1c(-c2ccccc2)csc1N1C(=O)Nc2ccccc2N1O	0.8	-4.2	51.5	-1.9	2.4	49.8*	38.1*	8.8*
Cc1cc(Cl)cc2c(N=Nc3ccccc3C(=O)O)c(O)[nH]c12	-2.5	1.2	2.6	-1.9	3.3	39.3*	92.0*	75.6*
Cc1ccc(Cn2cc(CN3[C@H](c4ccccc4)COc4cc(Br)ccc4S3(=O)=O)nn2)cc1	.	.	.	-3.8	.	66.0*	50.5*	19.1*
CCC(Sc1nc2ccsc2c(=O)n1Cc1ccc(C(=O)O)cc1)C(=O)Nc1cccc(OC)c1 (stereo not drawn)	-2.1	.	.	-1.6	.	45.6*	36.3*	10.7*
COc1cc(/C=C2\SC(=O)N(CC(=O)Nc3cccc(C)c3)C2=O)ccc1OC(C)C(=O)O (stereo not drawn)	-9.0	-2.7	6.7	5.4	4.4	53.7*	43.7*	14.0*
